From PubChem BioAssay AID1345085 (National Center for Advancing Translational Sciences (NCATS), 2018)
Records with an inconclusive call do not appear. The source made the active and inactive calls. The call rests on the fitted dose curve; in most records, active means well fitted cell-killing curve with a large enough effect; inconclusive means small, poorly fitted or top-dose-only effect, or effect the other way; inactive means no such curve, though single readings can be large or run the other way.

test system: Tov-21-G; assay: Confirmatory qHTS for gynecologic anti-cancer compounds from libraries of approved drugs and bioactive compounds; conditions: gynecologic cancer cell panel viability, ATPlite luminescence, 48 h; series mostly up to 57.7 µM; further: nearly all actives have a fitted effect of over 55% in size
How it was run: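 1,000 cells/well; 16 h pre-incubation 37 C, 5% CO2; pin-transferred cpd in DMSO, 11 conc (1:3), 57.5 uM–0.977 nM; 48 h; ATPlite, 15 min RT; luminescence → IC50.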
Potency means the concentration at half of the fitted maximal effect.

SMILES	Potency
CCN(CC)CCNC(=O)c1c(C)[nH]c(/C=C2\C(=O)Nc3ccc(F)cc32)c1C	11.2 µM (active)
CCS(=O)(=O)c1cccc(-c2cc(C(=O)NC3CCN(C)CC3)c(C)c3[nH]c4ncc(C)cc4c23)c1	1.5 µM (active)
O=C1N(c2ccccc2)c2ccccc2C1(Cc1ccncc1)Cc1ccncc1	inactive
CN(NC(=O)CC(=O)NN(C)C(=S)c1ccccc1)C(=S)c1ccccc1	0.153 µM (active)
CN1CCN(CCOc2cc(OC3CCOCC3)c3c(Nc4c(Cl)ccc5c4OCO5)ncnc3c2)CC1	0.243 µM (active)
Fc1cc(-c2cccc3ncc(-c4cnn(C5CCNCC5)c4)nc23)cc(F)c1CN1CCOCC1	12.2 µM (active)
CC1(C)[C@@H](O)CC[C@]2(C)[C@H]3C(=O)C=C4[C@@H]5C[C@@](C)(C(=O)O)CC[C@]5(C)CC[C@@]4(C)[C@]3(C)CC[C@@H]12	inactive
CCN1CCN(Cc2ccc(-c3cc4c(NC(C)c5ccccc5)ncnc4[nH]3)cc2)CC1 (configuration not stated)	1.72 µM (active)
CCN1CCN(Cc2ccc(Nc3ncc(F)c(-c4cc(F)c5nc(C)n(C(C)C)c5c4)n3)nc2)CC1	2.73 µM (active)
OC[C@H]1O[C@@H](n2cnc3c(=S)nc[nH]c32)[C@H](O)[C@@H]1O	inactive
c1cc(N[C@@H]2CCNC2)nc(-c2cnc3ccc(-c4cn[nH]c4)cn23)c1	2.43 µM (active)
Cc1nc(Nc2n[nH]c3c2CN(C(=O)NC(CN(C)C)c2ccccc2)C3(C)C)c2sccc2n1 (configuration not stated)	2.43 µM (active)
CN[C@@H](C)C(=O)N[C@H]1CN(C(=O)CC(C)C)CC[C@H]2CC[C@@H](C(=O)NC(c3ccccc3)c3ccccc3)N2C1=O	21.7 µM (active)
CNC(=O)c1ccccc1Nc1nc(Nc2ccc(N3CCOCC3)cc2OC)ncc1Cl	3.85 µM (active)
COc1cc2c(NC3CCN(C(C)C)CC3)nc(C3CCCCC3)nc2cc1OCCCN1CCCC1	10.9 µM (active)
OCCNC1CCCc2c1[nH]c1ccc(-c3ccccc3)cc21 (configuration not stated)	27.3 µM (active)

SMILES	Potency
CN(C)/N=N/c1nc[nH]c1C(N)=O	inactive
Cc1cc(SCc2sc(-c3ccc(C(F)(F)F)cc3)nc2C)ccc1OCC(=O)O	inactive
CC(C)Nc1cc(-c2c[nH]c(C(=O)N[C@H](CO)c3cccc(Cl)c3)c2)c(Cl)cn1	24.3 µM (active)
Cc1cc(C2CCCCC2)n(O)c(=O)c1	17.7 µM (active)
CC[C@]1(O)C[C@H]2CN(CCc3c([nH]c4ccccc34)[C@@](C(=O)OC)(c3cc4c(cc3OC)N(C=O)[C@H]3[C@@](O)(C(=O)OC)[C@H](OC(C)=O)[C@]5(CC)C=CCN6CC[C@]43[C@@H]65)C2)C1	0.611 µM (active)
CCN(CC)CCCC(C)Nc1c2ccc(Cl)cc2nc2ccc(OC)cc12 (configuration not stated)	30.6 µM (active)
CCn1cc(-c2ccnc3[nH]c(-c4cccc(CN(C)C)c4)cc23)c(-c2ccc(NC(=O)N(C)C)cc2)n1	7.49 µM (active)
CCc1c2c(nc3ccc(OC(=O)N4CCC(N5CCCCC5)CC4)cc13)-c1cc3c(c(=O)n1C2)COC(=O)[C@]3(O)CC	21.7 µM (active)
O=C(NOC[C@H](O)CO)c1ccc(F)c(F)c1Nc1ccc(I)cc1F	1.72 µM (active)
CC(Oc1cc(-n2cnc3ccc(CN4CCN(C)CC4)cc32)sc1C(N)=O)c1ccccc1C(F)(F)F (configuration not stated)	27.3 µM (active)
Nc1ccc(-c2ccc3ncc4ccc(=O)n(-c5cccc(C(F)(F)F)c5)c4c3c2)cn1	3.43 µM (active)
CN(Cc1cnc2nc(N)nc(N)c2n1)c1ccc(C(=O)N[C@@H](CCC(=O)O)C(=O)O)cc1	inactive
COc1ccccc1N1CCN(CC(O)COc2cccc3ccccc23)CC1 (configuration not stated)	inactive
Cc1c(NC(=O)OCC2COCCN2)cn2ncnc(Nc3ccc4c(cnn4Cc4cccc(F)c4)c3)c12 (configuration not stated)	3.06 µM (active)
Nc1ncn([C@@H]2O[C@H](CO)[C@@H](O)[C@H]2O)c(=O)n1	19.3 µM (active)
CC[C@@]1(O)C(=O)OCc2c1cc1n(c2=O)Cc2cc3c(CN(C)C)c(O)ccc3nc2-1	5.44 µM (active)
